From PubChem BioAssay AID900 (National Center for Advancing Translational Sciences (NCATS), 2007)
“And” between values parts separate entries of the source, which are not always exact repeats. Equal entries are not always repeated. About 20 (0.03%) of roughly 75,000 compounds were called active. Inconclusive results (about 1%) are left out. The call rests on the fitted dose curve; in most records, active means well fitted inhibition curve with a large enough effect; inconclusive means small, poorly fitted or top-dose-only effect; inactive means flat fitted curve, though single readings scatter. Only a sample is shown.

molecular target: Caspase-1 (Homo sapiens) (UniProt P29466); assay: qHTS Assay for Allosteric/Competitive Inhibitors of Caspase-1; conditions: Caspase-1 enzyme, Ac-WEHD-AFC fluorogenic rate; series mostly up to 57.5 µM;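 further: plate controls were vehicle for no effect and no substrate for full effect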
Source text: NIH Molecular Libraries Screening Centers Network [MLSCN]
NIH Chemical Genomics Center [NCGC]
PI Name: Dr. James Wells,
Dr. Enrique Perez-Paya, Dr.Janice Williams, Dr. Dennis Wolan, a person
The caspases (Cysteine Aspartyl Protease) comprise a related family of 14 dimeric proteases that are critical mediators of apoptosis (programmed cell death) and inflammation. The caspases represent an important class of drug targets for stroke, ischemia, cancer and inflammatory diseases. […] One goal of this project was to identify compounds that act as allosteric inhibitors via stabilizing the procaspase form of the enzyme. Previous work in Well's laboratory has shown that such allosteric inhibitors can be identified and these act by binding at the dimer interface of enzyme (Hardy, Lam et al., 2004).
The biochemical assay was configured using purified caspase 1 at a high enzyme concentration to promote formation of the homodimers and thus facilitate the identification of allosteric inhibitors. The overall goal was to identify reversible inhibitors with better drug-like properties than the currently available set of aspartyl-containing peptidomimetics that covalently bind the active site. Caspase 1 was assayed using the profluorescent substrate Ac-WEHD-AFC. After initiation of the assay with substrate the plates were rapidly read using an automated robotic system (Kalypsys, Inc.) to maintain consistent timing. A kinetic mode of detection was used where the initial rate was collected (estimated final product formation was ~10%). Compounds were screened as a concentration-titration series that ranged from 57 uM to 0.7 nM. Below is the protocol used for caspase 1.
NCGC Assay Protocol Summary:
Caspase 1 was prepared in buffer (50 mM HEPES pH 7.5, 50 mM KCl, 200 mM NaCl, 10 mM DTT, 0.1% CHAPS) at a concentration of 66.6 nM and 3 uL was dispensed to all wells using black solid Kalypsys 1536-well plates. 20 nL of DMSO containing compounds was added using a pin-tool (Kalypsys Inc.) to columns 5-48. Then 20 nL of DMSO solution from a control plate was added to columns 1-4. Controls were: Column 1, 16 point titration with each concentration in duplicate (1:1 dilutions in DMSO; final starting concentration was 57 uM) of the caspase 1 inhibitor Ac-WEHD-CHO (Alexis Biochemicals); Column 2, a 16 point titration with each concentration in duplicate of the free AFC fluorophore prepared in DMSO (Alexis Biochemicals), final starting was 40 uM; Column 3 neutral (DMSO only) control; Column 4: DMSO alone, to serve as a negative control (no substrate was added). Then 1 uL of 20 uM the substrate Ac-WEHD-AFC (Alexis Biochemicals) prepared in the same buffer was dispensed to all wells except columns 2 and 4 and the plates were immediately transferred (< 1 min) to the Viewlux. The plates were then exposed using 405 nm excitation/520 nm emission filters for 4 sec and read at 20 sec intervals for 3 min. Final enzyme concentration was 50 nM and the final substrate concentration was 5 uM.
Concentration-response curves were fitted to the data calculated from slope of the linear regression of fluorescent intensity versus time (the rate). The concentration-effect curves were then classified based on curve quality (r2), response magnitude and degree of measured activity. […] Inconclusive compounds had appreciable concentration-dependent effects on both the measured rate and the interpolated basal fluorescence intensity at the start of the reaction but where the basal fluorescent intensity was marginal (e.g. < 10-fold). Inconclusive compounds also encompass highly fluorescent compounds (>100-fold increases in fluorescent intensities values relative to controls) where artificial concentration-dependent decreases in the rate occurred at high compound concentrations due to fluorescent interferences.
Keywords: Caspase 1, proteases, profluorescent, MLSMR, MLSCN, NIH Roadmap, qHTS, NCGC

SMILES | activity change, negative = inhibition
O=C(Oc1cc(OC(=O)c2ccccc2)c2c(c1)OC(c1ccc(OC(=O)c3ccccc3)c(OC(=O)c3ccccc3)c1)[C@@H](OC(=O)c1ccccc1)C2)c1ccccc1 (stereo partly drawn) | inactive
O=C(/C(=N\O)n1cncn1)c1ccc(Br)cc1Br | inactive
CCC1(C)CC(=O)NC1=O (stereo not drawn) | inactive
Cc1c(S(=O)(=O)O)oc2c1C(=O)C(=O)c1c-2ccc2c1CCCC2(C)C | inactive
Cc1ccc(Cc2nc(-c3cccc(C)c3)no2)cc1 | inactive
N#CCC(=O)NC(=O)NCC1CC1 | inactive
CCCCC/C=C/C=C/C=O | inactive
Cc1noc(C)c1CSc1nnc2ccc3ccccc3n12 | inactive
COc1ccc(/C=C/C(=O)c2ccc(OC)cc2O)cc1 | -5.59% [at 11.5 µM] (inactive)
CCC(CCC(C)C1CCC2C3CC=C4CC(O)CC[C@@]4(C)C3CC[C@@]12C)C(C)C (stereo partly drawn) | inactive
Nc1nc2nc(Cl)[nH]c2c(=O)[nH]1 | inactive
COc1ccc(N2C(=O)C3CCCN3C2c2cccc(OC)c2)cc1 (stereo not drawn) | inactive
COc1ccccc1OCCNCC(O)COc1cccc2[nH]c3ccccc3c12 (stereo not drawn) | inactive
Clc1ccc(C2[C@H]3CN(CC4CCCCC4)[C@H](c4ccccc4)C34CC2(c2cccnc2)C4)cn1 (stereo partly drawn) | inactive
COC1C[C@@H](O[C@@H]2C(C)C(=O)OC(C)C(C)C(O)C(C)C(=O)[C@@]3(CO3)CC(C)C(OC3OC(C)CC(N(C)C)C3O)C2C)OC(C)[C@@H]1O (stereo partly drawn) | inactive
COc1ccc(C2C(C#N)=C(N)Oc3cc(N)ccc32)cc1OC (stereo not drawn) | inactive
CO[C@@H]1COC(=O)[C@H](Cc2ccccc2)NC(=O)C/C=C\[C@@H](C)[C@H](OC)COC(=O)[C@@H](C)NC(=O)C/C=C\[C@H]1C | 0.468% [at 11.5 µM] (inactive) and -0.511% [at 11.5 µM] (inactive)
C=C(C)C1CC=C(CO)CC1 (stereo not drawn) | inactive
C[C@@H]1O[C@@H](OC[C@H]2O[C@@H](Oc3c(-c4cccc(O)c4O)oc4cc(O)cc(O)c4c3=O)[C@H](O)[C@@H](O)[C@@H]2O)[C@H](O)[C@H](O)[C@H]1O | inactive
BrC1C(Br)C(Br)C(Br)C(Br)C1Br (stereo not drawn) | inactive
CC1(C)OC(C(O)(c2ccccc2)c2ccccc2)C(C(O)(c2ccccc2)c2ccccc2)O1 (stereo not drawn) | -8.99% [at 11.5 µM] (inactive)
CCOc1ccc(Cn2nnc(C(=O)NCc3ccccc3)c2N)cc1 | inactive
CC1C(O)CC2C(C(=O)O)=CO[C@@H](O[C@H]3OC(CO)C(O)C(O)C3O)C21 (stereo partly drawn) | inactive
Cc1cccc2c3c(ccc12)C1=C(C(=O)C3=O)C(C)CO1 (stereo not drawn) | inactive

SMILES | activity change, negative = inhibition
C[C@@H]1CC[C@H]2[C@H](C)[C@H]3[C@H](C[C@H]4[C@@H]5CC=C6C[C@@H](O)CC[C@@]6(C)[C@@H]5C[C@@H](O)[C@]34C)N2C1 | -2.52% [at 11.5 µM] (inactive)
Cn1c(SCC(=O)N2CCOCC2)nnc1-c1ccc(NC(=O)c2ccccc2F)cc1 | inactive
CC1CCCN(C(=O)c2ccc3c(c2)C(=O)N(CCC2=CCCCC2)C3=O)C1 (stereo not drawn) | inactive
CC(C)c1ccc(NC(=O)NC2CCCCC2)cc1 | inactive
Nc1nc2[nH]c(=O)c(=O)[nH]c2c(=O)[nH]1 | inactive
COC(=O)[C@@H]1C[C@H]2CC[C@H](O)C[C@H]2N1Cc1ccc(N2CCN(C)CC2)cc1 | inactive
CC1O[C@@H](Oc2c(-c3ccc(O)c(O)c3)oc3cc(O)cc(O)c3c2=O)C(O)C(O)C1O (stereo partly drawn) | inactive
Cc1csc(-c2nc3ccccc3n2C)n1 | inactive
Brc1cc(Br)c(Oc2cc(Br)c(Br)cc2Br)cc1Br | inactive
O=C(O)c1ccc(Cl)c(S(=O)(=O)Nc2ccccc2Cl)c1 | inactive
CC(=O)OCC1OC(C#Cc2ccccc2Cl)C=CC1OC(C)=O (stereo not drawn) | -0.455% [at 11.5 µM] (inactive)
C[C@@H]1/C=C\CC(=O)OC[C@H]2O[C@@H](C=C[C@@H]2O)[C@H](C)/C=C\CC(=O)OC[C@H]2O[C@H]1C=C[C@@H]2O | 0.74% [at 11.5 µM] (inactive)
CC1CC[C@@]23CCC4(C)[C@@]5(C)CCC6C(C)(C)C(O)CC[C@@]6(C)C5C=C[C@@]4(OC2=O)C3C1C (stereo partly drawn) | inactive
CC(C)C1=CC2=CC[C@@H]3[C@](C)(CO)CCC[C@]3(C)C2CC1 (stereo partly drawn) | inactive
COc1ncnc2sc3c(c12)CCCC3 | inactive
CN1CCC(CNC(=O)c2ccc(-n3c(=O)c(=O)[nH]c4ccccc43)cc2)CC1 | inactive
O=C(O)[C@@H]1[C@@H](C(=O)O)[C@]23C[C@@]2(C(=O)O)[C@]2(C(=O)O)CCC3=C3CCCC312 | -0.0959% [at 11.5 µM] (inactive)
CN(C)Cc1c(C#N)c2ccccc2n1C | inactive
COCc1nnc(NC(=O)CS(=O)(=O)Cc2ccccc2)s1 | inactive
CC(C)=CC1C(C(=O)O)C1(C)C (stereo not drawn) | inactive
CCC1=C(OC(=O)N(CC)CC)N2C(=O)OC(=NCC3CC3)[C@]2(C)[C@H]2C1=CC[C@H]1C(=O)N(CC(=O)OC)C(=O)[C@H]12 | inactive
CN1CCc2nc(-c3ccccc3)c(-c3ccccc3)cc2C1 | -1.85% [at 11.5 µM] (inactive)
CC1(C)SC2C(NC(=O)COc3ccccc3)C(=O)N2C1C(=O)O (stereo not drawn) | inactive
O=c1ccc2cc(S(=O)(=O)N3CCN(c4ccccc4)CC3)ccc2o1 | inactive

SMILES | activity change, negative = inhibition
CCOC(=O)[C@]1(C(/C=C/c2ccco2)NC(=O)OC)CCCC1=O (stereo partly drawn) | -4.71% [at 11.5 µM] (inactive)
Cc1cnc(CNc2nc(-c3cccnc3)nc3ccccc23)cn1 | inactive
O=C(COc1ccccc1)NCCc1nc2ccccc2[nH]1 | inactive
COc1ccc(CNc2ncncc2-c2ccccc2OC)c(OC)c1 | inactive
CCC[C@@H]1C[C@@]1(CCC)C(NC(=O)c1ccc(-c2ccccc2)cc1)c1cccc(Cl)c1 (stereo partly drawn) | inactive
Cc1cccc(-c2cc(=O)c3cc(C)ccc3o2)c1 | inactive
COc1ccc(/C=C/NC(=O)c2ccc(OC)cc2)cc1 | -1.51% [at 11.5 µM] (inactive)
O=C(CN1CCOCC1)Nc1cc(Cl)ccc1Cl | inactive
COC(=O)NC(c1ccccc1)[C@]1(C(C)=O)CCCC1=O (stereo partly drawn) | 0.536% [at 11.5 µM] (inactive)
Cc1c2c(nc3ccccc13)-c1cccc(=O)n1C2 | inactive
COc1ccc(C2CC(=O)c3c(O)cc(OC4OC(COC5OC(C)C(O)C(O)C5O)C(O)C(O)C4O)cc3O2)cc1O (stereo not drawn) | inactive
CC(=O)/C(=N\N=C(N)N)c1ccccc1 | -1.52% [at 11.5 µM] (inactive)
C[C@]12C=CC(=O)C=C1CC[C@@H]1[C@@H]2C(=O)C[C@@]2(C)[C@H]1CC[C@]2(O)C(=O)CO | inactive
CC1=C(/C=C/C(C)=C/C=C/C(C)=C/C=C/C=C(C)/C=C/C=C(C)/C=C/C2=C(C)CCCC2(C)C)C(C)(C)CCC1 | inactive
O=C1[C@H]2[C@H]3[C@H](O)[C@H](O)C/C(=N/OCc4ccccc4)[C@H]3CC[C@@H]2C(=O)N1Cc1ccccc1 | -0.986% [at 11.5 µM] (inactive)
COC(=O)[C@@H]1C[C@@]2(O)[C@H](O)[C@H](O)[C@H](O)C[C@H]2N1Cc1ccc(C(C)(C)C)cc1 | inactive
CC1(C)C(=O)C2(CCCCC2)C(=O)OC1c1cccs1 (stereo not drawn) | inactive
CCOc1ccccc1C1NC(=O)NC(C)=C1C(=O)OCc1ccco1 (stereo not drawn) | inactive
CN(C)c1cc2c(Nc3ccc4c(cnn4Cc4ccccc4)c3)ncnc2cn1 | inactive
O=C(NCCN=C1NS(=O)(=O)c2ccccc21)c1ccc(S(=O)(=O)N2CCOCC2)cc1 | inactive
CC1CCCCN1CCCNC(=O)c1ccc(-n2c(=O)c(=O)[nH]c3ccccc32)cc1 (stereo not drawn) | inactive
Nc1ncnc2c1ncn2C1CC(O)C(CO)O1 (stereo not drawn) | inactive
Cc1nnc(N(Cc2ccco2)C(=O)c2ccno2)s1 | inactive
Cc1cc(Cl)ccc1N1C(=O)CC(SCCC(=O)O)C1=O (stereo not drawn) | inactive

SMILES | activity change, negative = inhibition
Cc1cc(C(=O)N2CCN(c3ccccn3)CC2)c(C)o1 | inactive
CC(=O)OC1CCC2(O)CC1(C)CCC1C2CC1(C)C (stereo not drawn) | inactive
O=S(=O)(c1ccccc1)N1CCC2(CC1)CN(Cc1nccs1)C2 | inactive
COc1ccc2c3c1OC1CC(O)C=C[C@@]31CCN(C)C2 (stereo partly drawn) | inactive
COc1c2c(cc3occ(-c4ccc5c(c4)OCO5)c(=O)c13)OC(C)(C)C=C2 | inactive
Cc1cc(C(=O)COC(=O)c2cccs2)c(C)n1-c1c(C)n(C)n(-c2ccccc2)c1=O | inactive
CC(C)CO | inactive
CC1(C)OC2CC(=O)OC[C@@]23C1CC(=O)[C@]1(C)C3CC[C@@]2(C)C(c3ccoc3)OC(=O)C3O[C@@]321 (stereo partly drawn) | inactive
O=C(NCCSc1ccccc1)c1ccco1 | inactive
CN1CC(=O)N=C1N | inactive
COc1cc(OC)c2c(c1Cl)OC1(C2=O)C(O)=CC(=O)CC1C (stereo not drawn) | inactive
O=C1OC(C(O)CO)C(O)=C1O (stereo not drawn) | inactive
COC(=O)[C@@]1(Cc2ccccc2)[C@H]2c3cc(C(=O)N(C)C)n(CCSCCO)c3C[C@H]2CN1C(=O)c1ccccc1 | inactive
C=C1C(=O)C23C(O)C1CCC2[C@]12COC3(O)C(O)C1C(C)(C)CC[C@H]2O (stereo partly drawn) | inactive
Oc1ccc2ccccc2c1C=NCc1c(O)ccc2ccccc12 | -2.14% [at 11.5 µM] (inactive)
Cc1cn(COC/C=C/c2ccccc2)c(=O)[nH]c1=O | inactive
CC(C)=CCC/C(C)=C/CC/C(C)=C/CC/C(C)=C/CO | inactive
CCc1c(C)c2c(C)[nH]nc2oc1=O | inactive
CCCC[C@@H]1C[C@H]1C(NC(=O)c1ccc(-c2ccccc2)cc1)c1ccc(-c2ccccc2)cc1 (stereo partly drawn) | inactive
Cc1c(C(=O)OCc2cc(=O)n3cc(Br)ccc3n2)oc2ccccc12 | inactive
FC(F)(F)c1ccc(CN2C[C@@H]3C(c4ccccc4)C4(c5ccccc5)CC3(C4)[C@H]2c2ccccc2)cc1 (stereo partly drawn) | inactive
